Data on three compounds can be found in ChEMBL document CHEMBL2218924, “A broad activity screen in support of a chemogenomic map for kinase signalling research and drug discovery” (Biochem J, 2013).

The target of assay [1] is Serine/threonine-protein kinase SIK1 (Homo sapiens) (UniProt P57059). The settings on record: at 10 µM.
Assay [2] has as its target SRSF protein kinase 1 (Homo sapiens) (UniProt Q96SB4). As to conditions: at 1 µM.
Assay [3] shares this target. The settings on record: at 10 µM.
The target in assay [4] is SRSF protein kinase 2 (Homo sapiens) (UniProt P78362). The settings on record: at 1 µM.
Chain of SRSF protein kinase 2 (Homo sapiens) (P78362 whole entry, looked up): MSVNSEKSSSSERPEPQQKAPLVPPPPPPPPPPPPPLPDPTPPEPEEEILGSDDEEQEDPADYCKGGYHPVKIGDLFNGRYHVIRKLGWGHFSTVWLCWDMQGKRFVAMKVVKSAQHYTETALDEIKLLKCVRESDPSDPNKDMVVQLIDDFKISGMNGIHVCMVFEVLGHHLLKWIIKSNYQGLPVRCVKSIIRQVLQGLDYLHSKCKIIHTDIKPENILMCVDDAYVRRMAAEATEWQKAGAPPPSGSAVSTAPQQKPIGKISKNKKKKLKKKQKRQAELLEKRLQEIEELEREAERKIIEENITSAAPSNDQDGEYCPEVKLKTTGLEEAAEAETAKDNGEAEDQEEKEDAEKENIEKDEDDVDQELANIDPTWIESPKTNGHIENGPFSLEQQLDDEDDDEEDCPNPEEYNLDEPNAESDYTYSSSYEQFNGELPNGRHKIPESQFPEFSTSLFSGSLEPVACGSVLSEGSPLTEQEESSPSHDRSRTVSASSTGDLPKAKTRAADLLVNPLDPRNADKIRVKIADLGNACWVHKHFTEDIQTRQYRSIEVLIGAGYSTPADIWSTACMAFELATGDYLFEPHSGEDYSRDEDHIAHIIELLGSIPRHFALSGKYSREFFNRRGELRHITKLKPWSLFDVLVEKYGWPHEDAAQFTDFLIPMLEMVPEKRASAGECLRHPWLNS
Assay [5] shares this target. The settings on record: at 10 µM.
Assay [6] deals with Serine/threonine-protein kinase 33 (Homo sapiens) (UniProt Q9BYT3). As to conditions: at 1 µM.
Chain of Serine/threonine-protein kinase 33 (Homo sapiens) (Q9BYT3 whole entry, looked up): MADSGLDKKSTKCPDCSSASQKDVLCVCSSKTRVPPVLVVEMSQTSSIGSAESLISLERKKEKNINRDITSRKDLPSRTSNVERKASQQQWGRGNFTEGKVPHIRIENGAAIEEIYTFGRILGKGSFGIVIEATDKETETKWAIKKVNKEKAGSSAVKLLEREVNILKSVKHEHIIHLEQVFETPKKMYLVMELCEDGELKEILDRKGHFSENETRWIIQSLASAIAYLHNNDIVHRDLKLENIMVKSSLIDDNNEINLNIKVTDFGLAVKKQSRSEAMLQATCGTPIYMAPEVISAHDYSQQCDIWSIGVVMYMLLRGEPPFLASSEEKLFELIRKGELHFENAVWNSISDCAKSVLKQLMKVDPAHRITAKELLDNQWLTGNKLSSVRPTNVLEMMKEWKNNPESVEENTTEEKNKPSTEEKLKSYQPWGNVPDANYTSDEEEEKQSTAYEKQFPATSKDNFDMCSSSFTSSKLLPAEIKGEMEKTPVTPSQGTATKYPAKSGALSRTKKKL
Assay [7] has the same target. The settings on record: at 10 µM.
For assay [8], the target named is Serine/threonine-protein kinase PLK2 (Homo sapiens) (UniProt Q9NYY3). As to conditions: at 1 µM.
Chain of Serine/threonine-protein kinase PLK2 (Homo sapiens) (Q9NYY3 whole entry, looked up): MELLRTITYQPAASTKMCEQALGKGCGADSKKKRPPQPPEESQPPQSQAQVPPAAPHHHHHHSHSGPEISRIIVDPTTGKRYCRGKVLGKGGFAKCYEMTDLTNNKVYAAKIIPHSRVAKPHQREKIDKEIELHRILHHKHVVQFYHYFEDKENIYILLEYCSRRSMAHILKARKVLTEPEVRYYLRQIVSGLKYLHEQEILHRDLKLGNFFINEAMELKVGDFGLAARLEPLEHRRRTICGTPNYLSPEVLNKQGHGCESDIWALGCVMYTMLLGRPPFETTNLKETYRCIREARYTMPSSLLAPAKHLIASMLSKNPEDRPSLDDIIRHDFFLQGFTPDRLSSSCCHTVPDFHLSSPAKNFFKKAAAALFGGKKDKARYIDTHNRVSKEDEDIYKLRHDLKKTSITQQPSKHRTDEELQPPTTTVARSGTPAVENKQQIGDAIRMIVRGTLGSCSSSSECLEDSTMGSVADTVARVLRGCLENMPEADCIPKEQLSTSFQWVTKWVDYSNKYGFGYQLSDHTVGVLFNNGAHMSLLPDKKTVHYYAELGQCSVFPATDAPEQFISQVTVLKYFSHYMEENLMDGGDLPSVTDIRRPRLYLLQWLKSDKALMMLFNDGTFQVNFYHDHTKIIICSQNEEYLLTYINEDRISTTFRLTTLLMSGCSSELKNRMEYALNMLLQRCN
Assay [9] shares this target. As to conditions: at 10 µM.
Assay [10] has as its target Tyrosine-protein kinase SYK (Homo sapiens) (UniProt P43405). As to conditions: at 1 µM.
Assay [11] shares this target. As to conditions: at 10 µM.
In assay [12] the target is T1, Mitogen-activated protein kinase kinase kinase 7 (Homo sapiens) (UniProt O43318).
T1 sequence (whole entry): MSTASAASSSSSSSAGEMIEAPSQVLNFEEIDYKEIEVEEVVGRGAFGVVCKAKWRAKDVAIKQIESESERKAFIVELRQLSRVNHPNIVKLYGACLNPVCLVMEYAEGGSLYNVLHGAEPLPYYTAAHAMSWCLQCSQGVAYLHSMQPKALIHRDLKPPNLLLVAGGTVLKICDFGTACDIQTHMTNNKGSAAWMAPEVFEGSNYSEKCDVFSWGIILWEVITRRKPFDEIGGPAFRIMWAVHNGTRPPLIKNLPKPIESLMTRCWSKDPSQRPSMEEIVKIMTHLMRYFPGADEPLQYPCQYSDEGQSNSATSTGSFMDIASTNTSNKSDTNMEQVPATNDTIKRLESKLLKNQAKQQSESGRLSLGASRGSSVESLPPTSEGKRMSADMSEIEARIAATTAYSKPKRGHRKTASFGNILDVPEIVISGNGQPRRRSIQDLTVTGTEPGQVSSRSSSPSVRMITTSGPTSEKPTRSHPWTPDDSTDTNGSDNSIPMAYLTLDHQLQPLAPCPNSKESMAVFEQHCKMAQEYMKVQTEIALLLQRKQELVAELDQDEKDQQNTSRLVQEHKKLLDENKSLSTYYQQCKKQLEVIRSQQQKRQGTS
The settings on record: at 1 µM.

For assay [13], the target named is T1, Mitogen-activated protein kinase kinase kinase 7 (Homo sapiens). As to conditions: at 10 µM.
For assay [14], the target named is T2, Serine/threonine-protein kinase TAO1 (Homo sapiens) (UniProt Q7L7X3).
T2 sequence (whole entry): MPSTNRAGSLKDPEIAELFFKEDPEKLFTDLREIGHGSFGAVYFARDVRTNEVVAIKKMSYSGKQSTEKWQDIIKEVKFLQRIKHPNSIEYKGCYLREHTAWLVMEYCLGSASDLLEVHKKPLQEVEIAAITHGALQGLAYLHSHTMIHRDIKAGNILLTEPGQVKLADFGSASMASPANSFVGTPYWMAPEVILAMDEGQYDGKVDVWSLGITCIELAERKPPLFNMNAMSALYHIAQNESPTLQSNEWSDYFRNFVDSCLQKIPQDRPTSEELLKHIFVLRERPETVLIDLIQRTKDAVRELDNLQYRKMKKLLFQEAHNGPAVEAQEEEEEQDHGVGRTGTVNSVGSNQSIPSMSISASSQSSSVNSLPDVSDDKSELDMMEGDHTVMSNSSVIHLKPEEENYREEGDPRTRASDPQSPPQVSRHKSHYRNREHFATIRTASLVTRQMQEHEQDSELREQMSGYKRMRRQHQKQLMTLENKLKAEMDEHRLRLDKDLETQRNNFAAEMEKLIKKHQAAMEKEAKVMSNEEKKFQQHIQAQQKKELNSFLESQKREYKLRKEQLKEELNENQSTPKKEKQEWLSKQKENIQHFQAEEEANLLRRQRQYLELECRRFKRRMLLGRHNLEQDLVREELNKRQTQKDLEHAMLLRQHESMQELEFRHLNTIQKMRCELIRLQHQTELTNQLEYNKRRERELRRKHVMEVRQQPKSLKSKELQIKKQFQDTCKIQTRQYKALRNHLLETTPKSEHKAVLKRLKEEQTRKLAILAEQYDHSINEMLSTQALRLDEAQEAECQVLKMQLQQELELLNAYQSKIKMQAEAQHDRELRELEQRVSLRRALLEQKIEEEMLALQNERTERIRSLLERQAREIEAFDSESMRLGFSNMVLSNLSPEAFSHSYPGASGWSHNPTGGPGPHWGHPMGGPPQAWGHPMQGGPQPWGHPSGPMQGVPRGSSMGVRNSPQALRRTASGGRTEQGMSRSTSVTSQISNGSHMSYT
As to conditions: at 1 µM.

The target of assay [15] is T2, Serine/threonine-protein kinase TAO1 (Homo sapiens). The settings on record: at 10 µM.
Assay [16] concerns the target T3, Serine/threonine-protein kinase TAO2 (Homo sapiens) (UniProt Q9UL54).
T3 sequence (whole entry): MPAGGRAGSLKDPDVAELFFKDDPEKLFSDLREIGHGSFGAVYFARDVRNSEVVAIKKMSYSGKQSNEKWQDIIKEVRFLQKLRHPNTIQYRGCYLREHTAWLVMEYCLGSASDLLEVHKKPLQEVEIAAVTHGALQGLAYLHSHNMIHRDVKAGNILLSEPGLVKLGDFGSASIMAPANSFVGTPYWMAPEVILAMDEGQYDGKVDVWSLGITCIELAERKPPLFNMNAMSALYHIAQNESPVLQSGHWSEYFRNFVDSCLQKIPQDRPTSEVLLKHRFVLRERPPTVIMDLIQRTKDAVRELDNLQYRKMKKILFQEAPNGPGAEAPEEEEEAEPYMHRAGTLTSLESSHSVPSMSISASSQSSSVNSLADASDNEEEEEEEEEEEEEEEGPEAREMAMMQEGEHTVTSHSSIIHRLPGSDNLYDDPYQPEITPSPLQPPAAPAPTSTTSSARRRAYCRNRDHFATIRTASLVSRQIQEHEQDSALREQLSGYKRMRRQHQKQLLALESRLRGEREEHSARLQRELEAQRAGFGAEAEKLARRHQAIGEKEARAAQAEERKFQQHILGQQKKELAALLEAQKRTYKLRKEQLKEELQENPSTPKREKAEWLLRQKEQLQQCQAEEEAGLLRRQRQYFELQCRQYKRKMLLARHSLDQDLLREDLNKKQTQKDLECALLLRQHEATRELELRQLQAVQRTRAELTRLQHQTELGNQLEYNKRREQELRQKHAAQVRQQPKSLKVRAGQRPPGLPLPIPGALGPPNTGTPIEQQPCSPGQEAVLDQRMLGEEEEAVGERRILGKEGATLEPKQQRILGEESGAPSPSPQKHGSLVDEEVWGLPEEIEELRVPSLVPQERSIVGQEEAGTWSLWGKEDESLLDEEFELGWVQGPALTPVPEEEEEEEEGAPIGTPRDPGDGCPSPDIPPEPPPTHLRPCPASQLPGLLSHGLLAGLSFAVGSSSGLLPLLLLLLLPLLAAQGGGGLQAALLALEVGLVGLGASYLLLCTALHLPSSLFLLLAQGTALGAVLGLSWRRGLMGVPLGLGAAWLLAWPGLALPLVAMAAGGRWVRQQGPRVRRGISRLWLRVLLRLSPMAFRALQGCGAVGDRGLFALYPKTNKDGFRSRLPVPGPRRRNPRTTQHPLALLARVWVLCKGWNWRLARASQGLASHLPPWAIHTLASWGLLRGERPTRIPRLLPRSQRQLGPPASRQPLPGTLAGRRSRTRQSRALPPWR
As to conditions: at 1 µM.

Assay [17] has as its target T3, Serine/threonine-protein kinase TAO2 (Homo sapiens). The settings on record: at 10 µM.
Assay [18] concerns the target T4, Serine/threonine-protein kinase TAO3 (Homo sapiens) (UniProt Q9H2K8).
T4 sequence (whole entry): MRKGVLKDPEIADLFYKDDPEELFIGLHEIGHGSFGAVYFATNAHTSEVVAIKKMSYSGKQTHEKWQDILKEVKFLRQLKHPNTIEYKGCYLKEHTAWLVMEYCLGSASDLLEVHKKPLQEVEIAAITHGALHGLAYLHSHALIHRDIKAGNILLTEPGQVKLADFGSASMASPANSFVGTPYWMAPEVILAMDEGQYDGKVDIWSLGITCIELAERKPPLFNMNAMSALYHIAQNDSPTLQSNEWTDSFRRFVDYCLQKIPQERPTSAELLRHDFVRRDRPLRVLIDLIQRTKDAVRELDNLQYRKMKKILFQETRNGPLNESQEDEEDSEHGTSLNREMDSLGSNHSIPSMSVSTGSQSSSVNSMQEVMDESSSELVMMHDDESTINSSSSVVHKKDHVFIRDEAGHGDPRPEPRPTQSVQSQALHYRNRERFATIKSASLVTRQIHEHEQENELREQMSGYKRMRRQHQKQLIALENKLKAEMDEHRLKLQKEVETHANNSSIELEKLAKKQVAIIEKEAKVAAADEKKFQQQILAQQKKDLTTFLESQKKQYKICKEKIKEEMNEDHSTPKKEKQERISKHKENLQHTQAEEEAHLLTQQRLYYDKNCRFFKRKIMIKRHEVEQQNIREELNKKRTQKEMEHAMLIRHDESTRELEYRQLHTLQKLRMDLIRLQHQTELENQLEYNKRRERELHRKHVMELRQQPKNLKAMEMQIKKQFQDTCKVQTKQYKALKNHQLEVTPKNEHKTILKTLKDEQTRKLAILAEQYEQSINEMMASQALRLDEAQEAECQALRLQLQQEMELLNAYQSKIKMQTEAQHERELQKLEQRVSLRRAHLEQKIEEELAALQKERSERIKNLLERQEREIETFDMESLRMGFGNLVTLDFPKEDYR
As to conditions: at 1 µM.

Assay [19] deals with T4, Serine/threonine-protein kinase TAO3 (Homo sapiens). The settings on record: at 10 µM.
For assay [20], the target named is T5, Serine/threonine-protein kinase TBK1 (Homo sapiens) (UniProt Q9UHD2).
T5 sequence (whole entry): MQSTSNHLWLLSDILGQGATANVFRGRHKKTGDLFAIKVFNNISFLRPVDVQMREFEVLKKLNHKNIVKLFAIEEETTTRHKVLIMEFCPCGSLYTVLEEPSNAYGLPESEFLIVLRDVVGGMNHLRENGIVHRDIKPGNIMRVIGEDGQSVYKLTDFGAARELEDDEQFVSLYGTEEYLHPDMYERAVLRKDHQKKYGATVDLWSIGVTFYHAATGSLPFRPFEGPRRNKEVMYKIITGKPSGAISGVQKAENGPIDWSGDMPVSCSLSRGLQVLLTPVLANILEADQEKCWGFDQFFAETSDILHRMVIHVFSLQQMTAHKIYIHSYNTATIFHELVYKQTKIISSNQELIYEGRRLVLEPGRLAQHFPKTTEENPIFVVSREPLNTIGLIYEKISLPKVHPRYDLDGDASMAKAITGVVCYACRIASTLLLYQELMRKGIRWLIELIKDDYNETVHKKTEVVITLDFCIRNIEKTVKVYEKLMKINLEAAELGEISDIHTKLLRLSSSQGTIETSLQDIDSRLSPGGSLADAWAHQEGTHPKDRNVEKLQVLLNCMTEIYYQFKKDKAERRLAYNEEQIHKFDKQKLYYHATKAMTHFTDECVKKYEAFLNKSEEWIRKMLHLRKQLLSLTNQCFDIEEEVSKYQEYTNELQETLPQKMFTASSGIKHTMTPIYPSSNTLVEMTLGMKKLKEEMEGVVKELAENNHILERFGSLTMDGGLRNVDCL
As to conditions: at 1 µM.

Chain of Serine/threonine-protein kinase SIK1 (Homo sapiens) (P57059 whole entry): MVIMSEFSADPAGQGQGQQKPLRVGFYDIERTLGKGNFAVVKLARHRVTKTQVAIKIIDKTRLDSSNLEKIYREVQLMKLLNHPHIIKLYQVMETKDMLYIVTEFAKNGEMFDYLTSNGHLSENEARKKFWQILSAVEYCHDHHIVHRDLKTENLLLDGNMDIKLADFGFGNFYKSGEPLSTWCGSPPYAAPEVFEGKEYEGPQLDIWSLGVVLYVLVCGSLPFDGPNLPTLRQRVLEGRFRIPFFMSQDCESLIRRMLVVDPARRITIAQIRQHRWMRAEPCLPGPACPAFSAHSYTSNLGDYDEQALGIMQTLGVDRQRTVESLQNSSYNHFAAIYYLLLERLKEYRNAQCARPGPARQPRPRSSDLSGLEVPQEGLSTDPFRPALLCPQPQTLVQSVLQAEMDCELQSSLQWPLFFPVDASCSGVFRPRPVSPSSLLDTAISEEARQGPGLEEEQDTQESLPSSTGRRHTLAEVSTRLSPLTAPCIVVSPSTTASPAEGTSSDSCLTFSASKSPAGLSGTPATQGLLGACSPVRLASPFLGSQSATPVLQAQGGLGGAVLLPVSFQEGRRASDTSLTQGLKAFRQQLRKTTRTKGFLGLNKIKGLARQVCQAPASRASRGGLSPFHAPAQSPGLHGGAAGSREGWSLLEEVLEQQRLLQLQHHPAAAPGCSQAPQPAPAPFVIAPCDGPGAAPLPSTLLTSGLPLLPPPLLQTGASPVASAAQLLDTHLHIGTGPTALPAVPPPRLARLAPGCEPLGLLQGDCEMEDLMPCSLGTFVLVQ
Chain of SRSF protein kinase 1 (Homo sapiens) (Q96SB4 whole entry): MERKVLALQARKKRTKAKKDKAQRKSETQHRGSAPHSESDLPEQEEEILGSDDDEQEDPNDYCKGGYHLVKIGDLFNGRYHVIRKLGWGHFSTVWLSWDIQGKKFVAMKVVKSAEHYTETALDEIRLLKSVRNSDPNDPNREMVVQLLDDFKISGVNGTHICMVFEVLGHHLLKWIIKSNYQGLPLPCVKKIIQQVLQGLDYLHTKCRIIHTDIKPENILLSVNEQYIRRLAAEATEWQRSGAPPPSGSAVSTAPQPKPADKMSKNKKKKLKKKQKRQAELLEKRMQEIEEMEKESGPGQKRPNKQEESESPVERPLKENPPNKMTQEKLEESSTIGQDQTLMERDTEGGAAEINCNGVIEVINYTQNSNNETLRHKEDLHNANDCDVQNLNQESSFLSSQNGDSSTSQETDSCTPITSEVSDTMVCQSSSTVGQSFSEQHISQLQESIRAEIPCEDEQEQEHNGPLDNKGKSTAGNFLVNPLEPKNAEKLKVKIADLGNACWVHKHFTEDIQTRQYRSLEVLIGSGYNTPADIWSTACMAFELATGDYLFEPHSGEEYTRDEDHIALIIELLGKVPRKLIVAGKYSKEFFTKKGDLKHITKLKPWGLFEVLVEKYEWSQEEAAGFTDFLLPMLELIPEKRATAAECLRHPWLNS

With `NC(=O)c1ccc2[nH]c(-c3ccc(Oc4ccc(Cl)cc4)cc3)nc2c1`, the residual activity in assay [1] is 107%; in assay [2], 94%; in [3], 64%; in assay [4], 81%; in assay [5], 76%; in [6] it was 96%. Besides, the residual activity was 85% in [7]; 90% in assay [8]; 93% in assay [9]; 109% in assay [10]; 96% in assay [11]; 92% in [12]. In addition, the residual activity in assay [13] is 81%; in [14] it was 89%; in assay [15] it was 72%; in assay [16], 88%; in [17], 99%; in [18], 98%. In addition, the residual activity in [19] stood at 79%; in [20], 67%.

For the compound `O=[N+]([O-])c1ccc(-c2nc(-c3ccc(F)cc3)c(-c3ccncc3)[nH]2)cc1`, the residual activity came out at 106% in assay [1]; 109% in [2]; 109% in [3]; 98% in [4]; 85% in assay [5]; 104% in [6]. The residual activity in [7] worked out at 101%; in assay [8], 103%; in assay [9], 104%; in [10] it was 118%; in [11], 107%; in assay [12] it was 104%. Further, the residual activity in assay [13] is 91%; in assay [14], 97%; in assay [15], 91%; in assay [16] it was 109%; in assay [17], 103%; in assay [18], 98%. The residual activity is 96% in assay [19] and 87% in [20].

`Ic1cccc(CSc2nnc(-c3ccncc3)o2)c1`: the residual activity in assay [1] amounted to 100%; in assay [2], 97%; in assay [3], 102%; in assay [4], 88%; in [5] it was 79%; in [6] it was 86%. Further, the residual activity in assay [7] is 80%; in [8], 97%; in assay [9] it was 97%; in assay [10], 98%; in [11], 96%; in [13], 82%. Further, the residual activity in [14] amounted to 63%; in assay [15] it was 47%; in assay [16], 88%; in assay [17], 85%; in assay [18], 93%; in assay [19] it was 89%. The residual activity in [20] came to 15%.
